# The campaign covered roughly 4,400 compounds. About 3,700 (84%) were called active. So high a share suggests a set chosen from earlier hits. The list is a sample of the results. Values without a mark were called inactive.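 The calls were made as follows: active = inhibition above about 39% in either of two replicate wells at 20 µM (limit read from the data); inactive = the rest.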
# Experiment: tim23-1 mutant yeast growth inhibitors, confirmation, luminescence, single concentration (AID 463218);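 also: temperature-sensitive tim23-1 mutant grown at 25 °C; 0% = DMSO wells with yeast and 100% = medium wells without yeast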
# Conditions: S. cerevisiae tim23-1 growth, BacTiter-Glo luminescence, 24 h; at 20 µM; hits give high values
row,Compound,inhibition
1,COc1ccc(C(=O)O/N=C(\N)Cc2ccc(Cl)cc2Cl)cc1OC,52.8% (active)
2,CCc1nnc(NS(=O)(=O)c2ccc(NC(=S)NC(=O)/C=C/c3cccs3)cc2)s1,25.8%
3,COc1cc(/C=C(\C#N)c2nc3ccccc3[nH]2)ccc1O,54.2% (active)
4,Cn1nc(C(F)(F)F)c2cc(NC(=O)OCC(C)(C)C)sc21,41.3% (active)
5,O=C(Nc1ccc2oc(-c3ccccc3F)nc2c1)c1ccco1,82.7% (active)
6,Cc1ccc(C(=O)OC2=CC(=O)CC(C)(C)C2)cc1,38% (active)
7,Cc1ccc(Oc2nc(-c3ccccn3)nc3ccccc23)cc1,46.1% (active)
8,COc1ccc(Oc2cn[nH]c2-c2ccc(OC)cc2O)cc1,59.6% (active)
9,COc1ccc(-c2cc(C3CCN(c4ncccc4[N+](=O)[O-])CC3)[nH]n2)cc1,46% (active)
10,COc1ccc(C(=O)Nc2ccccc2C(=O)N/N=C/c2ccc(O)c(OC)c2)cc1,98.3% (active)
11,O=C(NC(=S)Nc1cccc2c(O)cccc12)c1cccc(Br)c1,23.2%
12,CCOc1ccc(C(c2c(C)[nH][nH]c2=O)c2c(C)[nH][nH]c2=O)cc1OCC,41.6% (active)
13,COc1ccc(C(=O)NC(=S)NC2CCCCC2)cc1,59.2% (active)
14,O=c1c2cc(Br)ccc2nc(-c2cccc(Cl)c2)n1O,60.2% (active)
15,Cc1ccc(-c2ccc(/C=N/NC(=O)CN3CCOCC3)o2)cc1[N+](=O)[O-],76.8% (active)
16,CC1CCC2CCCCC2N1C(=O)c1cc([N+](=O)[O-])cc([N+](=O)[O-])c1 (stereo not drawn),42.8% (active)
17,O=C(Nc1cccc(F)c1)NC1CCCCCCC1,39.9% (active)
18,COc1cccc(C2Nc3cccc4cccc(c34)N2)c1,77.5% (active)
19,O=C1Oc2ccccc2C(=O)/C1=C/c1ccccc1O,89% (active)
20,c1ccc(-c2nc(NCc3ccco3)c3ccccc3n2)cc1,64.7% (active)
21,CCOc1cc(/C=C2\SC(N3CCCC(C)C3)=NC2=O)ccc1O (stereo not drawn),43% (active)

row,Compound,inhibition
1,COc1cccc(-c2sc3ccc(OC)cc3c2-c2ccc(OCCN3CCCCC3)cc2)c1,23.4%
2,O=[N+]([O-])c1ccc2c(c1)Nc1nc3ccccc3nc1N2,48.9% (active)
3,O=C(NCc1ccc2c(c1)OCO2)c1c(O)nc2sccn2c1=O,66.3% (active)
4,O=C1CSC(=S)N1c1ccc(Cl)c(Cl)c1,76% (active)
5,O=C(Nc1ccccc1)c1ccc2c(c1)OCCCO2,31.9%
6,CCCc1c(C(=O)Nc2ccc(F)cc2)cnn1-c1ccccc1,30.4%
7,Cc1ccc2c(c1)c1ncnc(N3CCc4ccccc4C3)c1n2C,45.2% (active)
8,N#C/C(=C\c1cccnc1)C(=O)Nc1ccc(SC(F)F)cc1,65.7% (active)
9,O=[N+]([O-])c1ccc(N=Cc2c(O)ccc3ccccc23)cc1,61.4% (active)
10,COc1cc(SC)ccc1C(=O)Nc1nc(C)cs1,57.5% (active)
11,O=C(Nc1nnc(SCc2c(Cl)cccc2Cl)s1)C1CCCO1 (stereo not drawn),49.7% (active)
12,Cc1cc2ncn(CCCCOc3ccccc3)c2cc1C,27.3%
13,CCCc1nc2c(c(=O)c3ccccc3n2C)c(=O)n1C1CCCCCC1,58.9% (active)
14,COc1ccc(S(=O)(=O)N2CCN(C(C)C(=O)Nc3ccc(C(C)C)cc3)CC2)cc1 (stereo not drawn),51.4% (active)
15,CC1CC2=C(CC1/C=N/NC(N)=S)C(C)(C)CCC2 (stereo not drawn),43.6% (active)
16,CCC(C)c1ccc(NC(=O)COC(=O)C2CCCC2)cc1 (stereo not drawn),49.4% (active)
17,Cc1ccc(-c2nn(C(C)(C)C)c3ncnc(N)c23)cc1,65.7% (active)
18,COc1ccc(/C(N)=N/OC(=O)CCCc2ccccc2)cc1,41.2% (active)
19,Cc1ccc(C(=O)COc2cccc(NC(=O)c3ccco3)c2)cc1,52.7% (active)
20,COc1ccc2c(c1)C(NS(=O)(=O)OCC(Cl)(Cl)Cl)CCC2 (stereo not drawn),52.8% (active)
21,Cc1ccccc1C1=N/C(=C/c2cccnc2)C(=O)O1,57% (active)

row,Compound,inhibition
1,O=C(/C=C/c1ccccc1)c1ccccc1O,62.4% (active)
2,C/C(=N\NC(=S)NCc1ccccc1)c1ccc(Cl)cc1,36.7%
3,Cc1cccc(NC(=O)c2nc(S(=O)(=O)Cc3ccccc3)ncc2Cl)c1,-88.7%
4,CC1CCCC(C)N1C(=O)CN1CCN(c2nc(-c3ccc(F)cc3)cs2)CC1 (stereo not drawn),54.5% (active)
5,CN(C)/N=C/c1cn(-c2ccccc2)nc1-c1cccnc1,43% (active)
6,O=C(CNC(=O)OCc1ccccc1)Oc1cc2oc(=O)cc(-c3ccccc3)c2cc1Cl,31.1%
7,O=C1C(=O)N(CC2COc3ccccc3O2)c2ccccc21 (stereo not drawn),46.6% (active)
8,CCCc1[nH]nc2c1C(c1ccc(Br)s1)C(C#N)=C(N)O2 (stereo not drawn),73.6% (active)
9,Oc1ccc(Br)cc1/C=N/Nc1ccccn1,65.5% (active)
10,CC(=O)Oc1ccc2c(c1)C(=O)c1ccccc1C2=O,68.2% (active)
11,Cc1nn(CC(=O)Nc2nc3ccccc3s2)c(C)c1[N+](=O)[O-],54% (active)
12,O=c1ccc2c(-c3ccccc3S(=O)(=O)O)c3ccc(O)c(O)c3oc-2c1O,43.4% (active)
13,O=C(NC(=S)NC1CCCCC1)c1ccc(Cl)cc1,53.2% (active)
14,O=C(/C=C/c1ccc(Cl)c([N+](=O)[O-])c1)c1cccnc1,73.4% (active)
15,Cc1ccccc1OCC(=O)Nc1ccc(N2CCN(C(=O)C(C)C)CC2)c(Cl)c1,76.3% (active)
16,COC(=O)N/N=C/c1ccc(-c2ccc(Cl)c(Cl)c2)o1,43.3% (active)
17,COc1ccc(CNC(=O)/C(C#N)=C/c2cccc(OC)c2OC)cc1,76.6% (active)
18,c1ccc(-c2nnc3n2NC(c2ccc4c(c2)OCO4)S3)cc1 (stereo not drawn),43.8% (active)
19,C=CCNC(=O)c1ccc2c3n(nc2c1)-c1ccc(C)cc1CO3,75.2% (active)
20,O=C1c2ccccc2S(=O)(=O)N1CC(O)Cn1c2ccccc2c2ccccc21 (stereo not drawn),90.8% (active)
21,O=C(c1cc(-c2ccc(O)cc2)on1)N1CCCc2ccccc21,50.6% (active)
